Laboratory results as given in PubChem BioAssay (EPA / NIEHS).
Some compounds were tested as several samples or in several runs, with calls that do not always agree. The source made the active and inactive calls. Rule for the calls: active = hit-call score of the fitted dose curve at least 0.9, where 1 is the maximum; inactive = score below 0.9.

Read-out: Interleukin-8 (IL8), CXCL8 (gene 3576)
Test: BSK_BF4T_IL8: BioMAP Diversity Plus: BF4T Assay for Interleukin-8 (IL8) Biomarker Activity (AID 2284263)
Conditions: primary human bronchial epithelial cells with fibroblasts
Protocol: BSK_BF4T is a cell-based, multiplexed-readout assay that uses bronchial epithelial cells and dermal fibroblasts, a human vascular primary cell, with measurements taken at 24 hours after chemical dosing in a microplate: 96-well plate.BSK_BF4T_IL8 is an assay component measured in the BSK_BF4T assay. It measures IL-8 antibody related to regulation of gene expression using ELISA technology.Data from the assay component BSK_BF4T_IL8 was analyzed at the endpoint, BSK_BF4T_IL8, in the positive analysis fitting direction relative to DMSO as the negative control and baseline of activity. Using a type of binding reporter, gain or loss-of-signal activity can be used to understand protein changes. To generalize the intended target to other relatable targets, this assay endpoint is annotated to the 'cytokine' intended target family, where the subfamily is 'interleukins'.
The levels of cell surface (or secreted, indicated by the prefix "s") biomarker endpoints were measured by ELISA. Overt cytotoxicity to cells in confluent adherent cultures (all systems other than the BT system) was assessed by measuring total protein levels using sulforhodamine B (SRB) staining in parallel cultures at the time of biomarker measurements, indicated as SRB endpoints. For proliferation assays for adherent cell types, individual cell types are cultured at sub-confluence and relative cell numbers quantified by SRB staining at time points optimized for each system (48 h: 3C and CASM3C systems; 72 h: BT and HDF3CGF systems; 96 h: SAg system). SRB was performed by staining cells with 0.1% SRB after fixation with 10% TCA and reading wells at 560 nm.Viability and proliferation of PBMC (T cells) was quantified by Alamar Blue reduction for the SAg and BT systems. For PBMC viability (referred to as PBMC Cytotoxicity within the assay endpoint names), cells were plated (75,000/well in a 96-well plate) and then chemical samples added for 1 h before addition of activators, SEB and TSST-1 (20 ng/mL final concentration each). Cells were incubated for 90 h. Then, Alamar Blue (20 uL/well) (Invitrogen, Cat DAL1100) was added for 6 h, and the plates were read with a fluorescence microplate reader at 546/580 nm (excitation/emission). For PBMC proliferation, cells were plated and activated as above but incubated for only 16 h prior to addition of Alamar Blue. Plates were read after 6 h.

Compound | AC50 | outcome
CNS(=O)(=O)C(F)(F)C(F)(F)C(F)(F)C(F)(F)C(F)(F)C(F)(F)C(F)(F)C(F)(F)F | 46.3 µM (active) | inactive
NCC(F)(F)C(F)(F)C(F)(F)C(F)(F)C(F)(F)C(F)(F)F | – | inactive
NC(O)(C(F)(F)F)C(F)(F)F | – | inactive
O=C(O)C(F)(F)OC(F)(F)C(F)(F)OC(F)(F)C(F)(F)OC(F)(F)F | – | inactive
OC(O)C(F)(F)C(F)(F)F | – | inactive
O=C(O)CCC(F)(F)C(F)(F)C(F)(F)F | – | inactive
C=C(C)C(=O)OCC(F)(F)C(F)(F)C(F)(F)C(F)F | – | inactive
NC(=O)C(F)(F)C(F)(F)C(F)(F)C(F)(F)C(F)(F)C(F)(F)C(F)(F)F | – | inactive
OCC(O)CC(F)(F)C(F)(F)C(F)(F)C(F)(F)F (stereo not given) | 0.22 µM (active) | inactive
O=C(F)C1(F)C(F)(F)C(F)(F)C(F)(F)C(F)(F)C1(F)F | – | inactive
NC(=O)C(F)(F)C(F)(F)C(F)(F)C(F)F | – | inactive
OCC(F)(F)C(F)(F)C(F)(F)CO | – | inactive
O=C(Cl)C(F)(F)C(F)(F)C(F)(F)C(F)(F)C(F)(F)C(F)(F)C(F)(F)F | – | inactive
CCOC(=O)CC(=O)C(F)(F)C(F)(F)F | – | inactive
O=S(=O)(Cl)C(F)(F)C(F)(F)C(F)(F)C(F)(F)C(F)(F)C(F)(F)C(F)(F)C(F)(F)F | – | inactive
NC(=O)C(F)(F)C(F)(F)C(F)(F)F | – | inactive
C=CC(=O)OCC(F)(F)C(F)(F)C(F)(F)COC(=O)C=C | 10.8 µM (active) | inactive
O=C(Cl)C(F)(F)C(F)(F)C(F)(F)C(F)(F)C(F)(F)C(F)(F)F | – | inactive

Compound | AC50 | outcome
C=CC(=O)OCC(F)(F)C(F)(F)C(F)(F)C(F)(F)C(F)(F)C(F)(F)C(F)(F)C(F)F | – | inactive
OCC(F)(F)C(F)(F)C(F)(F)C(F)(F)C(F)(F)C(F)(F)C(F)(F)C(F)(F)CO | – | inactive
O=C(O)C(F)(F)C(F)(F)C(F)(F)OC(F)(F)F | 0.218 µM (active) | inactive
O=S(=O)(O)CCC(F)(F)C(F)(F)C(F)(F)C(F)(F)C(F)(F)C(F)(F)C(F)(F)C(F)(F)F | – | inactive
OCC(F)(F)C(F)(F)C(F)(F)C(F)(F)C(F)(F)C(F)(F)CO | – | inactive
O=C(O)C(F)(F)C(F)(F)C(F)(F)C(F)(F)C(F)(F)C(F)(F)C(F)F | – | inactive
FC(F)(F)C(F)(F)C(F)(F)C(F)(F)C(F)(F)C(F)(F)C(F)(F)CCI | – | inactive
CN(C(=O)C(F)(F)C(F)(F)C(F)(F)F)[Si](C)(C)C | – | inactive
OCC(O)CC(F)(F)C(F)(F)C(F)(F)C(F)(F)C(F)(F)C(F)(F)C(F)(F)C(F)(F)F (stereo not given) | – | inactive
C[Si](Cl)(Cl)CCC(F)(F)C(F)(F)C(F)(F)C(F)(F)C(F)(F)C(F)(F)F | – | inactive
NCC(F)(F)C(F)(F)C(F)(F)C(F)(F)C(F)(F)C(F)(F)C(F)(F)C(F)(F)F | – | inactive
OCCCCC(F)(F)C(F)(F)C(F)(F)C(F)(F)F | – | inactive
O=C(O)C(F)(F)C(F)(F)C(F)(F)C(=O)O | – | inactive
COC(F)(C(F)F)C(F)(F)F (stereo not given) | – | inactive
NC(=O)C(F)(F)C(F)(F)C(F)(F)C(F)(F)C(N)=O | – | inactive
NS(=O)(=O)C(F)(F)C(F)(F)C(F)(F)C(F)(F)C(F)(F)C(F)(F)F | – | inactive
O=S(=O)(OCC(F)(F)F)C(F)(F)C(F)(F)C(F)(F)C(F)(F)F | – | inactive
CO[Si](C)(CCC(F)(F)C(F)(F)C(F)(F)C(F)(F)C(F)(F)C(F)(F)F)OC | – | inactive
